Screens from PubChem BioAssay.
Sm TGR inh: inhibitors of Schistosoma mansoni thioredoxin glutathione reductase | Q962Y6 | purified TGR, DTNB reduction, TNB absorbance 405 nm | Potency, µM (series often up to 114 µM), inactives show top-dose activity change, negative = inhibition, most hits filed as inhibitors | 360,000 compounds, 3% hits | AID 485364; active means well fitted inhibition curve with a large enough effect; inconclusive means small, poorly fitted or top-dose-only effect; inactive means no such curve, though single readings can be large or run the other way; further: potency means the concentration at half of the fitted maximal effect; on the % scale 0 is the no-effect control and ±100 the full control effect; nearly all actives have a fitted effect of over 60% in size
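First, TGR (20 nM dispensed) and NADPH were mixed with compound. Second, a 15 min room-temperature incubation followed. Third, further NADPH and then DTNB were added to start the reaction. Finally, TNB absorbance was monitored kinetically.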
Cycloheximide cs: affects cycloheximide protein synthesis inhibition readout, counter-screen. cell reporter, cycloheximide protein synthesis inhibition counterscreen. AID 2314. max response, %. 300,000 compounds, 12% hits; in the data active means max response mostly above about 13%, no sharp cut-off; inactive means mostly below about 14%; further: read at 38.3 µM for the half of the compounds with a filed dose; 0% is about no effect
Shiga inhibitor: Shiga toxin inhibition; Vero cells, Shiga toxin protein synthesis inhibition reporter; inhibition, % at 38.7 µM; 290,000 compounds, 9.2% hits; AID 2315; in the data active means inhibition mostly above about 28%, no sharp cut-off; inactive means mostly below about 43%; further: 0% is about no effect
FMDV antiviral: antivirals against foot and mouth disease virus; Potency, µM (titrated, usually from 57.9 µM), for the others: at the highest dose activity change, negative = inhibition, usual class: inhibitors; AID 1159524; FMDV antiviral cell-based qHTS; 410,000 compounds, 1.2% hits; calls by dose curve; tested in HEK293T cells; further: read-out not given here; potency means the concentration at half of the fitted maximal effect; on the % scale 0 is the no-effect control and ±100 the full control effect; nearly all actives have a fitted effect of over 45% in size
* = called active by the depositor; u = inconclusive; x = no result shown; + = active, no number; ! = not active in a repeat; [ ] = remark or other dose. Hits are enriched below; roughly 12% of the tested compounds scored in any of these assays.

SMILES	Sm TGR inh	Cycloheximide cs	Shiga inhibitor	FMDV antiviral
Cc1ccc(C)c(NC(=O)CSc2cn(CC(=O)N3CCCCC3)c3ccccc23)c1	-5.0%	x	x	4.4%
COc1cc(/C=N/n2cnnc2)ccc1OS(=O)(=O)c1ccccc1[N+](=O)[O-]	-0.4%	10.6	30.0	-9.8%
Cc1ccc(NCc2cccn2-c2nnc(N3CCCCCC3)s2)cc1	5.7%	x	x	-7.3%
COc1cccc(NC(=O)c2cncs2)c1	5.1%	1.5	-6.1	-0.5%
CCCCCC(=O)N1CCN(CCN=CC2=C(O)CC(c3ccc(OC)cc3)CC2=O)CC1 (stereo not given)	50.1µM*	-3.5	-25.0	-6.5%
Nc1c(C(=O)NC2CCCC2)sc2nc(-c3cccs3)ccc12	-1.4%	21.9*	39.1	22.3%
Cc1cc(NC(=O)CSc2ncc(C(=O)Nc3ccc(C)c(C)c3)c(=O)n2C)no1	6.9%	x	x	3.0%
CC1(C)CC(C(=O)N2CCOc3ccc(CN4CCN(Cc5ccccn5)CC4)cc3C2)CCO1 (stereo not given)	x	x	x	-9.3%
CCCC12CN3CCN(CC(C3)/C1=N\NC(=O)c1ccccc1N)C2	-12.0%	24.9*	37.9*	38.2%
Cc1ccc(S(=O)(=O)c2nc(S(C)(=O)=O)sc2N(C)Cc2ccccc2)cc1	u	x	x	6.9%
Cc1ccccc1NC(=O)CC1SC(=O)N(c2ccccc2)C1=O (stereo not given)	5.01µM*	46.8*	64.1*	-6.2%
O=S(=O)(Nc1cccc2cccnc12)c1ccc(Br)s1	x	27.4	8.1	x
CCOC(=O)/C=C/C(=O)OCC(=O)Nc1cccc(Br)c1	17.8µM*	18.6	-1.8	0.5%
CC1=C(C(=O)Nc2ccccc2)C(c2ccco2)NC(=O)N1 (stereo not given)	x	x	x	-20.8%
c1ccc(CCNc2cnccn2)cc1	-11.8%	17.8*	34.1*	14.4%
c1ccc2c(-c3nc(-c4ccncc4)no3)cccc2c1	1.8%	21.3*	63.3*	66.9%
Cc1ccc(-c2nc3ccc(C(=O)O)cc3nc2-c2ccc(C)cc2)cc1	7.6%	1.7	-5.8	-5.8%
CCC(=NCCc1ccccc1)c1c(O)[nH]c(=O)[nH]c1=O	0.7%	1.1	-4.1	-16.0%
COc1ccc(OC)c(NC(=O)CCc2c(C)nc3c(c(C)nn3C(C)(C)C)c2C)c1	5.8%	x	x	-13.1%
CCCCC[C@@H](/C=C/C1C(=O)C=C[C@H]1C/C=C\CCCC(=O)OC)OC(C)=O (stereo not given in full)	x	x	x	28.2µM*
O=C(O)c1ccc(N/N=C/c2ccnc3ccccc23)cc1	-3.7%	40.9*	90.7*	-8.1%
O=C1CCCC/C1=N\Nc1ccc(C2CCCCC2)cc1	-13.2%	38.7*	64.5*	x
O=C(Nc1ccccc1C(F)(F)F)c1ccc2oc(=O)c(S(=O)(=O)c3ccc(F)cc3)cc2c1	0.9%	x	x	28.2µM*
CCc1ccc(-c2nc(SCC(=O)NCC3CCCO3)c(-c3ccc(F)cc3)[nH]2)cc1 (stereo not given)	5.6%	x	x	3.0%
Fc1ccccc1OCCCn1ccnc1	8.9%	1.6	20.2	15.2%
SMILES	Sm TGR inh	Cycloheximide cs	Shiga inhibitor	FMDV antiviral
O=C(CSc1oc(-c2ccco2)nc1S(=O)(=O)c1ccc(F)cc1)NCC1CCCO1 (stereo not given)	0.0%	2.2	-7.0	14.1%
O=C(/C=C/N1CCOCC1)c1cc2ccccc2o1	u	26.9*	70.7*	-18.0%
Cc1cc(C)c2c(-n3cccc3)c(C(=O)NCCc3ccccc3)sc2n1	2.1%	x	x	-17.9%
COc1ccc(NC(=O)c2cc(-c3ccccc3F)no2)cc1	-14.7%	x	x	53.6%
O=C(O)c1ccc(S(=O)(=O)Nc2ccc3c(c2)OCCO3)cc1	31.6µM*	9.6	12.0	7.8%
CN(C)CCCN(C(=O)c1sc2ccccc2c1Cl)c1nc2ccc(F)cc2s1	-0.2%	37.1*	78.6*	-31.7%
COc1ccc(-c2noc(CSc3nnc(-c4ccncc4)n3-c3cccc(C)c3)n2)cc1OC	9.9%	x	x	0.0%
Oc1ccc(/C=N/N2CCCCC2)c(O)c1	-11.2%	48.5*	106.5*	28.7%
Cc1ccc2nc(N3C(=O)C(O)=C(C(=O)c4cc5ccccc5o4)C3c3cccs3)sc2c1 (stereo not given)	u	62.1*	98.2*	34.1%
O=C(CN1C(=O)c2ccccc2S1(=O)=O)c1ccccc1F	-12.7%	8.7	-4.8	u
COc1cccc(/C=C2\SC(=O)N(CC(=O)NCCCn3ccnc3)C2=O)c1	4.2%	10.8	28.9*	4.0%
O=C(O)c1ccc2c(c1)[C@@H]1C=CC[C@@H]1[C@H](c1ccccn1)N2	x	x	x	-15.4%
CCn1c(SCC(=O)Nc2ccc(OC)cc2)nc2nc3c(cc2c1=O)COC(C)(C)C3	4.6%	0.6	-6.8	-5.7%
Cc1ccc(CCNC(=O)c2ccc(Nc3nc4ccccc4n4nnnc34)cc2)cc1	1.5%	x	x	13.4%
c1ccc(-c2noc(CN3CCN(C(c4ccccc4)c4ccccc4)CC3)n2)cc1	6.6%	-4.5	-3.5	x
Cc1cc(OC(C)C(=O)Nc2cccc(-c3nc4ccccc4o3)c2)cc(C)c1Cl (stereo not given)	37.6%	x	x	-18.0%
CCOc1ccc(C2C(C(=O)OC)=C(C)NC3=C2C(=O)c2ccccc23)cc1OC (stereo not given)	-7.5%	x	x	-18.1%
O=c1[nH]c2ccc(NC(=S)Nc3ccc(Cl)cc3Cl)cc2[nH]1	11.2µM*	-2.2	-9.1	0.4%
COc1ccc(/C=C/C(=O)c2ccccc2O)cc1	-1.9%	65.5*	105.9*	5.1%
CNC(=O)Nc1ccc2nc(C)sc2c1	1.5%	16.5*	17.8	-5.5%
O=C(CSc1oc(-c2ccco2)nc1S(=O)(=O)c1ccc(Cl)cc1)NCC1CCCO1 (stereo not given)	50.1µM*	-3.9	-14.6	x
Nc1ncnc2c1ncn2CCc1ccccc1	0.1%	29.3*	44.0*	8.6%
CC(C)(C)OC(=O)N1CCC(c2c(C(=O)NCCN3CCOCC3)cnn2-c2ccc(F)cc2F)CC1	3.6%	x	x	-3.7%
COc1ccc(/C=C/C(=O)c2ccc(O)cc2)cc1	-15.0%	37.4*	63.6*	36.3%
CCS(=O)(=O)N1Cc2ccccc2CC1C(=O)Nc1ccc(F)c(F)c1 (stereo not given)	15.3%	37.0*	81.8*	29.7%
SMILES	Sm TGR inh	Cycloheximide cs	Shiga inhibitor	FMDV antiviral
CCOC(=O)c1ccc2[nH]c3c(c2c1)CCCC3O (stereo not given)	-3.9%[57.1 µM]	23.9*	35.0	41.1%
CCCN1C(=O)C(O)(c2c(C)[nH]c3ccccc23)c2ccccc21 (stereo not given)	44.7µM*	1.5	22.4	-25.7%
C/C(O)=C\c1nc2ccccc2oc1=O	-11.4%	24.7*	47.0*	16.5%
CNC(=O)c1cccnc1Nc1cccc(C(F)(F)F)c1	-5.3%	26.9*	10.5	0.0%
COC(=O)[C@@H]1CCCN1C(=O)CCc1nnc(C2CCCCC2)o1	-8.2%	14.4*	16.3*	21.9%
COc1cc(/C=C2\CCCc3c2nc2ccccc2c3C(=O)O)cc(OC)c1O	20µM*	-2.3	-2.4	2.1%
O=[N+]([O-])c1ccc2c(c1N1CCCCC1)=NC1(CCCCC1)[N+]=2[O-]	0.0%	1.9	1.8	0.0%
Oc1cccc(/C=N/N2CCCCC2)c1O	u	39.6*	95.6*	65.9%
CCN(CC)S(=O)(=O)c1ccc(NC(=O)c2ccc(NS(C)(=O)=O)cc2)cc1	0.9%	-2.4	-5.7	-18.4%
CC(=O)c1cnc2nc(SCc3ccccc3C)nn2c1C	-23.4%	18.2*	21.3	39.2%
O=C(COC(=O)c1ccco1)Nc1ccc2c(c1)OCO2	9.2%	24.6*	52.9*	8.2%
